Each structure is given as a SMILES string. Measured potencies and affinities stand elsewhere. Activity calls are given as the source filed them.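 Rule for the calls: active = Loss of cell signal with fitted half-effect dose at or below twice the top valid tested dose; inconclusive = Poor fit, or flat fit from -70 to -30 percent; inactive = Half-effect above limit, rising signal, or flat within 30 percent.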

The assay can be described thus: HEK293T cell cytotoxicity, dose response, cytotoxicity control for HIV Vif inhibitor project, cherry-picks (AID 652208). Conditions: HEK293T viability, CellTiter-Glo luminescence, 24 h; series mostly up to 26 µM.
As to `CCOc1ccc(CC(=O)Nc2sc(Cc3ccccc3)c(C)c2C(N)=O)cc1OCC`, the molecule was classed as inactive.

With `CCN1c2ccccc2NC2C1C(C(C)=O)C(=O)N2c1ccc(Cl)cc1` (stereo not drawn), the call was inactive.

In the case of `COc1ccc(NC(=O)c2ccccc2NC(=O)CSc2ccc(C)cc2)cc1`, the call was inactive.

For the molecule `COc1cc(OC)cc(C(=O)NC(C(=O)Nc2ccc3c(c2)OCO3)C(C)C)c1` (stereo not drawn), the call was inactive.

As for `COc1ccc(CC(=O)OCC(=O)NCc2ccc(Cl)cc2)cc1`, the outcome was inactive.

In the case of `CCOc1ccc2nc(NS(=O)(=O)Cc3ccccc3)sc2c1`, the call was inactive.

On to `COc1cc2ccccc2cc1C(=O)Nc1ccc(Cl)cn1`, for which the molecule was classed as inactive.

Turning to `Cc1nc(-c2ccccc2OC(F)(F)F)[nH]c(=O)c1Cl`, the molecule was called inactive.

On to `N#Cc1cc2c(=O)n3ccccc3nc2n(-c2ccccc2Cl)c1=O`, for which the molecule was called inactive.

`S=C(NC1CC1)N1CCc2ccccc2C1`: the call was inactive.

As to `Oc1[nH]c(=S)sc1/C=C1\C(c2ccccc2)=Nc2ccccc21`, the molecule was classed as inactive.

For `CCOc1ccc2c(C)c(C(=O)O)oc2c1OCC`, the molecule was classed as inactive.

On to `COc1cccc(NC(=O)NC2(C(F)(F)F)Oc3ccccc3O2)c1`, for which the call was inactive.

Regarding `CCOc1ccc(C(=O)c2cc([N+](=O)[O-])ccc2N2CCOCC2)cc1`, the call was inactive.

On to `O=C(NCc1ccccn1)c1ccc(Cn2c(=S)[nH]c3ccc(Br)cc3c2=O)cc1`, for which the molecule was classed as inactive.

`CNC(=O)c1ccc(NC(=O)c2cc(S(=O)(=O)N(C)C)ccc2N2CCCC2)cc1`: the call was inactive.

Turning to `Cc1ccc(C(=O)NC(CCc2ccccc2)C(=O)O)cc1` (stereo not drawn), the result was inactive.

For the molecule `NC(=O)c1sc2nc(-c3ccccc3)ccc2c1N`, the outcome was inactive.

Consider `O=C(Nc1nn[nH]n1)c1cc(-c2ccc(Cl)c(Cl)c2Cl)nc2ccccc12`, for which the molecule was classed as inactive.

As to `COc1ccccc1N1C(=O)c2cccc3c(N(C)CCO)ccc(c23)C1=O`, the molecule was called inactive.

As for `Cc1ccc(-c2nn3c(C)nnc3c3ccccc23)cc1S(=O)(=O)NCc1ccccc1`, the outcome was inactive.

On to `O=C(O)c1ccc(S(=O)(=O)c2ccc3c(c2)C(=O)N(c2ccc(Br)cc2)C3=O)cc1`, for which the molecule was called inactive.

With `O=C1c2ccccc2C(Nc2ccc(S(=O)(=O)N3CCOCC3)cc2)N1c1ccccn1` (stereo not drawn), the call was inactive.

As to `Cc1ccc(C(=O)COC(=O)c2cc(=O)[nH]c3ccccc23)cc1C`, the outcome was inactive.

As for `Cc1ccc(-n2c(SCC(=O)Nc3ccc4c(c3)OCO4)nnc2-c2cccs2)cc1`, the molecule was classed as inactive.

`Cc1ccc(N(C)S(=O)(=O)c2ccc(-c3ccc(=O)[nH]n3)s2)cc1C`: the result was inactive.

Regarding `Cc1cccc(C)c1NC(=O)COc1ccc2c(C)c(Cc3ccccc3)c(=O)oc2c1C`, the call was inactive.

For `COc1ccccc1C(=O)COC(=O)C1(C)CC1(Cl)Cl` (stereo not drawn), the call was inactive.

Take `COc1c(Br)cc(Br)cc1/C=C1/C(=O)N=C(N)N1C`: the call was inactive.

For the molecule `CCOC(=O)C1CCCN1C(=O)C1(NC(C)=O)CCCC1` (stereo not drawn), the result was inactive.

On to `Cc1ccnc(SCC(=O)n2c3c(c4ccccc42)CC(C)CC3)n1` (stereo not drawn), for which the outcome was inactive.

Turning to `CC(C)CN(C(=O)COC(=O)CSc1ccccc1)c1c(N)n(Cc2ccccc2)c(=O)[nH]c1=O`, the molecule was classed as inactive.

As for `CCOC(=O)C1CCCN(C(=O)c2cc(S(=O)(=O)N(C)C)ccc2N2CCCC2)C1` (stereo not drawn), the outcome was inactive.

Regarding `CN1CCc2c(sc(NC(=O)c3cc(Cl)sc3Cl)c2C(N)=O)C1`, the call was inactive.

Regarding `COCCN(C(=O)COC(=O)Cc1ccc(Cl)cc1)c1c(N)n(Cc2ccccc2)c(=O)[nH]c1=O`, the molecule was called inactive.

In the case of `COc1ccc(/C=c2\s/c(=C/C(=O)c3ccc(C)cc3)[nH]c2=O)c(OC)c1`, the result was inactive.

With `Cc1nnc2ccc(-c3cccc(NS(=O)(=O)c4cc(F)ccc4F)c3)nn12`, the molecule was classed as inactive.

Turning to `C[C@@H]1CN([C@H](C)CO)C(=O)CCCn2cc(nn2)CO[C@H]1CN(C)C(=O)c1ccccc1`, the call was inactive.

For the origin of these results see PubChem BioAssay AID652208 (Broad Institute, 2013).
